Test results as given in PubChem BioAssay AID1628 (Sanford-Burnham Center for Chemical Genomics, 2009).
Out of some 190,000 compounds screened, about 930 (0.49%) were called active. The list shows a part of the results. Potency and affinity values are given separately. Unmarked numbers belong to inactive results.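 The calls were made as follows: active = z-score of insulin promoter reporter brightness in nuclei below -3 at 5 µM, with at least 500 cells counted; inconclusive = wells with under 500 cells, flagged as toxic or sparse; inactive = the rest.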

test: decrease of insulin promoter-GFP reporter – imaging, high-content screening, mouse beta cells (AID 1628); settings: MIN6 insulin promoter GFP reporter, at 5 µM, stronger effect = lower value

Compound	z-score
COC(=O)c1cc(Nc2cc(C)c3ccc(O)cc3n2)cc(C(=O)OC)c1	-3.19 (active)
Cc1ccc(Nc2nc(N3CCOCC3)c3ccccc3n2)cc1	-3.61 (active)
COC(CNC(=O)c1ccc(Cn2c(=S)[nH]c3cc4c(cc3c2=O)OCO4)cc1)OC	3.48
O=c1cc(-c2ccc(O)cc2)oc2ccccc12	-0.5
Cc1ccc(N2C(=O)C3C(C(=O)c4ccccc4)=NN(c4ccccc4)C3C2=O)cc1 (stereo not given)	3.17
c1ccc(CCNc2c3c(nc4ncnn24)CCC3)cc1	-3.18 (active)
O=C(CSc1ncn[nH]1)NCc1ccccc1	5.42
Fc1ccc(C2CC(c3ccco3)=NN2c2ccccc2)cc1 (stereo not given)	3.51
CSC(=Nc1cccc(C)c1)NC#N	-5.35 (active)
Cc1ccc(C2CC(=O)NC(SCc3ccccc3)=C2C#N)o1 (stereo not given)	3.43
O=C(Oc1ccc2ccccc2c1)c1ccco1	-0.59
COc1ccc(S(=O)(=O)N2CCN(c3ncnc4c(-c5ccccc5)nsc34)CC2)cc1	-3.2 (active)
COc1cc(-c2noc(C3CCCN(S(=O)(=O)c4cccc(Cl)c4)C3)n2)cc(OC)c1OC (stereo not given)	-3.23 (active)
CCSc1nc2c(c(=O)[nH]c(=O)n2C)n1C	-1.45
COc1ccc(-c2[nH]ncc2CN(C)Cc2ccccn2)c(OC)c1	-4.89 (active)
CCC(c1nnnn1Cc1ccco1)N(Cc1ccccc1OC)Cc1cc2cc(C)ccc2[nH]c1=O (stereo not given)	-4.61 (active)
Cc1ccc(C(C#N)c2ccc(C(=O)c3ccc(F)cc3)cc2)cc1 (stereo not given)	-4.77 (active)
O=C(CC(=O)Nc1ccccn1)Nc1ccccn1	-0.03
c1ccc(-c2cnn3c(-c4ccccc4)c(-c4ccccc4)nc3n2)cc1	17
CC(CNCC1CCCO1)COc1cccc2ccccc12 (stereo not given)	-4.31 (active)
CCOC(=O)c1ccccc1NC(=O)c1ccc2c(=O)n3c(nc2c1)CCCCC3	-3.69 (active)
CCN(CC)c1ccc(/C=N/NC(=O)c2cccc(S(=O)(=O)N3CCOCC3)c2)c(O)c1	-6.39 (active)
CCN1C=CC2=C(C#N)C(N)C(C#N)(C#N)C(c3ccccc3C(F)(F)F)C2C1 (stereo not given)	11

Compound	z-score
COc1cc(NC(=O)CN(C)Cc2ccc(OC(F)F)cc2)c(C)cc1[N+](=O)[O-]	-4.52 (active)
CCOc1cc2[nH]c(=S)n(CCCN(CC)CC)c(=O)c2cc1OCC	0.51
COc1cc(C)c(CNc2ccc(OC)c(OC)c2)cc1C	-4.27 (active)
c1ccc(-c2csc(-n3cnnn3)n2)cc1	3.13
Cc1ccc(S(=O)(=O)CCSc2nc(C)cc(C(F)(F)F)c2C#N)cc1	10.9
CCCNC(=O)Cn1c(=O)/c(=C\c2ccc(-c3ccc([N+](=O)[O-])cc3)o2)s/c1=C\C(=O)C(C)(C)C	18.3
CC(=O)OCC(=O)c1c[nH]c2ccccc12	0.26
CNC(=O)c1ccc(-c2sc3nc(N4CCOCC4)c4c(c3c2N)CCCC4)o1	-3.66 (active)
CCOC(=O)COc1ccc(C(=O)NC2CCCCC2)cc1	4.25
CC(C)N1CC=C2C(C#N)=C(N)C(C#N)(C#N)[C@H](c3ccoc3)[C@H]2C1	9.66
COc1ccc(-c2cc(C(F)F)n3ncc(C(=O)NCC4CCCO4)c3n2)cc1 (stereo not given)	-5.37 (active)
CCCCCOC(=O)C1=C(C)Nc2nnnn2C1c1ccc(OC)c(OC)c1OC (stereo not given)	3.26
CCn1cc(C(=O)O)c(=O)c2cc(F)c(N3CCN(C)CC3)cc21	-0.61
CCOc1ccc(NC(=S)N2CCC(N(C)CC3CCCO3)CC2)cc1 (stereo not given)	3.59
CCc1cc2c(N3CCN(c4nnc(CC)s4)CC3)ncnc2s1	-5.09 (active)
O=C1C=C(Nc2ccccc2)C(=O)c2ccccc21	-0.04
COCCCn1cc(C(=O)c2cc(Br)ccc2O)cc(C#N)c1=O	2.45
CCCCN(CC(=O)NCc1ccc(Cl)cc1)S(=O)(=O)c1ccc2c(c1)OCCO2	-4.37 (active)
COc1ccccc1N/C=C/c1onc(C)c1[N+](=O)[O-]	4.57
CCC(=O)N1CCN(c2ccccc2NC(=O)COc2cc(C)ccc2C(C)C)CC1	-3.26 (active)
N/C(=N\OC(=O)C1CCCCC1)c1cccc([N+](=O)[O-])c1	3.01
COc1ccc(N=C2NC(=O)S/C2=C\c2ccc(N(C)C)cc2)cc1	3.4
COCCSc1nnc(NC(=O)c2ccc([N+](=O)[O-])cc2)s1	0.48

Compound	z-score
Cc1cc(-c2nc3ncccc3o2)ccc1N	1.34
COC(=O)c1ccc(Cl)c(-c2ccc(/C=N/NC(=O)Nc3ccccc3)o2)c1	-3.3 (active)
Cc1ccccc1OCC(=O)OC1CCN(C)CC1	8.59
Cc1ccccc1OCc1n(CC(=O)OC2CC(C)CCC2C(C)C)c2ccccc2[n+]1C (stereo not given)	-5.14 (active)
COc1ccc(-n2c(SCC(N)=O)nnc2-c2cccnc2)cc1	0.75
COc1ccc(S(=O)(=O)N2CCN(c3ccc4nnc(-c5ccc(F)cc5)n4n3)CC2)cc1	-4.36 (active)
COc1ccc(C2C(Oc3ccccc3C)C(=O)N2Cc2ccc(F)cc2)cc1OC (stereo not given)	-5.19 (active)
Cn1cc(/C=C2\SC(=S)N(NC(=O)c3ccccc3Cl)C2=O)c2ccccc21	7
O=c1c(N2CCOCC2)c(N2CCOCC2)c1=O	3.02
Cc1ccc(C)c(NC(=O)C(C)CC2COCCO2)c1 (stereo not given)	3.45
CCOC(=O)c1c(NC(=O)c2ccccc2)sc2c1CCc1ccccc1-2	-5.18 (active)
CCOC(=O)c1c(NC(=O)CSc2nnnn2C)sc(C)c1-c1ccc(C)cc1	-3.09 (active)
CCOC(=O)/C(=C/C=C1\Sc2cc(OCC)c(OCC)cc2N1CC)C(C)=O	16.2
c1ccc(Cn2nnnc2C(c2ccccc2)N2CCN(c3nc4ccccc4s3)CC2)cc1 (stereo not given)	-3.45 (active)
CCN(CC)S(=O)(=O)c1cccc(-c2n[nH]c(=S)n2/N=C/c2ccc(C(=O)OC)cc2)c1	-4.66 (active)
CC1=C/C(=C\C=C(C#N)C#N)N(C)c2ccccc21	4.05
N#C/C(=C\c1ccc(N2CCCCC2)o1)C(N)=O	7.37
CCCn1c(SCC(=O)NC2CCCCC2)nnc1-c1ccncc1	3.06
CCCCC(=O)NC(c1cccs1)c1cc(Cl)c2cccnc2c1O (stereo not given)	-5.86 (active)
CCN1CC=C2C(C1)C(c1ccc(Cl)s1)C(C#N)=C(N)C2(C#N)C#N (stereo not given)	15.5
COC1OC(CO)C(O)C(O)C1O (stereo not given)	-0.58
COc1cc2c3nnc(-c4ccc(F)cc4)c-3cn(Cc3ccc(F)cc3)c2cc1OC	6.06
CCc1ccc(NC(=O)c2c(C(=O)Nc3ccccc3)sc3nc(C)cc(=O)n23)cc1	-3.57 (active)

Compound	z-score
CCOc1ccccc1NC(=O)C1CCN(S(=O)(=O)c2ccc(OC)c(OC)c2)CC1	0.9
O=S(=O)(Cc1ccc(Cl)cc1)c1ccccc1-c1nnc(-c2ccccc2)o1	13.8
CCOc1cccc(-c2nn3c(-c4cc(C)[nH]n4)nnc3s2)c1	1.99
C/C(=N/Nc1nc(-c2ccccc2)cc(-c2ccccc2)n1)c1ccc(N)cc1	-3.67 (active)
O=C(COC(=O)c1cccs1)NC1CCCCC1	-5.3 (active)
O=[N+]([O-])c1ccc(-c2ccc(/C=N/Nc3nc(NCc4ccccc4)nc(N4CCOCC4)n3)o2)cc1	9.01
O=C(N=C1SCC(=O)N1c1ccccc1Cl)c1ccccc1	5.04
C=CCNC(=O)C1CC2Cn3c(nc4cc5ccccc5cc43)C2N1C (stereo not given)	4.44
CCc1c(C)nc2ncnn2c1N1CCC(C(=O)NCc2cccc(OC)c2)CC1	-5.78 (active)
O=C(NC(Nc1nc2ccc([N+](=O)[O-])cc2s1)(C(F)(F)F)C(F)(F)F)c1cccnc1	-3.96 (active)
O=C(COc1ccc(S(=O)(=O)NCc2ccccc2)cc1Cl)N1CCOCC1	-4.71 (active)
N#C/C(=C/c1ccc(N2CCOCC2)o1)c1ccc(Br)cc1	10
COc1ccc(-c2csc(N(CCCN3CCOCC3)C(=O)c3ccco3)n2)cc1	-4.01 (active)
Cc1c(Cl)cccc1NC(=O)CN1CCN(CCN=CC2=C(O)CC(c3ccccc3)CC2=O)CC1 (stereo not given)	2.18
N#C/C(=C/c1ccc(N2CCCCC2)o1)c1cccc(F)c1	14.6
CC(C)CCNC(=S)Nc1ccc([N+](=O)[O-])cc1	-5.03 (active)
Cc1noc(C)c1CS(=O)(=O)c1ccc(Br)cc1	3.18
Cc1ccc2[nH]c(-c3ccccc3)c(CN(C)C)c(=O)c2c1	4.17
Cn1ccc(=S)c2ccccc21	3.38
COc1ccc2nc(SCC(=O)Nc3ccc(S(=O)(=O)N4CCCC4)cc3)c(C#N)cc2c1	3.47
CN1/C(=C\C=C(/C#N)C(=O)Nc2ccccc2F)C(C)(C)c2ccccc21	7.42
